From PubChem BioAssay
S aureus helic: S. aureus DNA helicase inhibition. purified S. aureus helicase, fluorescence unwinding assay. inhibition, % (test concentration not listed). 120,000 tested, 0.05% active; in the data active = inhibition above about 25%, passing the limit was not always enough;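 note: 0% = mean of negative control wells and 100% = mean of positive control wells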
Sa growth inh: inhibitors of Staphylococcus aureus growth at 42 °C | S. aureus RN4220 growth, OD600, 20 h; active compounds read low | relative growth, % (concentration not given with the values) | 170,000 tested, 0.53% active | AID 720641;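 active = relative growth at most 50% at the other temperature and 20+ points below 30 °C, or under 10% at both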
Numbers without * were called inactive; nt = no result shown; ! = a repeat was not active. The entries come from a sample that favours hits as a whole.

SMILES	S aureus helic	Sa growth inh
CN1CCC(NC(=O)c2cccs2)CC1	1	109
COc1ccc(-n2nnnc2SCc2cc(=O)oc3cc(O)ccc23)cc1	-6	103
O=C(O)C1C2C=CC(C2)C1C(=O)Nc1nccs1 (stereo not given)	-20	105
N#C/C(=N\Nc1ccc(F)cc1)C(=O)NCC1CCCO1 (stereo not given)	-15	93
COC(=O)c1cc(OC)c(OC)cc1NCC(=O)Nc1ccc(C)cc1	11	88
O=C(Nc1ccccc1Cl)c1ccccc1O	5	19
O=C(O)CSCC(=O)N1CCN(C(=O)c2ccc(Cl)cc2)CC1	nt	87
CCN(Cc1ccccc1)C(=O)Cc1ccccc1	nt	103
O=C(NCC1CC1)c1cc2ccccc2oc1=O	nt	108
N[C@@H](C(=O)N[C@@H]1C(=O)N2C(C(=O)O)=C(CSc3cn[nH]n3)CS[C@H]12)c1ccc(O)cc1 (tested in a mixture with another compound)	nt	27*
CCc1ccccc1-n1c(=O)oc2ccc(Cl)cc2c1=O	-17	-0.8*
Cc1onc(-c2c(F)cccc2Cl)c1C(=O)NC1CCSC1=O (stereo not given)	5	nt
CCn1cc(CN(C)C(=S)Nc2sc3c(c2C(=O)OC)CCC(C)C3)c(C)n1 (stereo not given)	28	95
CCCN1CCN(CCCNC(=O)c2cc3c(-c4ccc(OC)c(OC)c4)nn(C)c3s2)CC1	50*	131
COc1ccc(Cl)cc1NC(=O)NCC1CCN(C(=O)OC(C)(C)C)CC1	-2	102
Nc1ccn([C@@H]2O[C@H](CO)[C@@H](O)C2O)c(=O)n1 (stereo not given in full)	nt	96
CCn1cc(C(=O)NCC(C)C)c(=O)c2cc(F)c(N3CCN(C(=O)c4ccco4)CC3)cc21	3	113
CN1CCSc2ccc(C(=O)NCc3ccccc3)cc21	nt	105
O=C(Oc1cccc2cccnc12)C1CCCCC1	6	182
CC1(C(=O)Nc2ccccc2)Cc2ccccc2C(=O)O1 (stereo not given)	12	111
COc1ccc(-c2nn(C)c3sc(C(=O)NCCCN4CCOCC4)cc23)cc1OC	32	134
Oc1cccc(N=Cc2cc(Br)ccc2O)c1	-10	32*
CCS(=O)(=O)c1nnnn1-c1ccccc1S(C)(=O)=O	3	89
C/C(=N\OC(=O)c1ccc(C(F)(F)F)cc1)c1cc[nH]c1	13	91
CC(C)(C)NC(=S)Nc1cccc(Cl)c1	10	126
SMILES	S aureus helic	Sa growth inh
Cc1c(C#N)c2nc3ccccc3n2c(=O)/c1=C\Nc1cccc(NC(=O)c2ccccc2)c1	-12	111
CCS(=O)(=O)c1ncc(Cl)c(C(=O)N(Cc2ccccc2)c2ccc(OC)cc2)n1	nt	5.0*
Cc1cc(OC(=O)c2cc(-c3ccc4c(c3)OCCO4)on2)ccc1Cl	nt	110
CC1(C)S[C@@H]2[C@H](NC(=O)C(C(=O)O)c3ccccc3)C(=O)N2[C@H]1C(=O)O (stereo not given in full)	nt	0.0*
CC1c2ccsc2CCN1C(=S)NC(=O)c1cccs1 (stereo not given)	nt	-0.4*
CCOC(=O)N1CCN(S(=O)(=O)N2CCCC(C(=O)NCc3cc(OC)ccc3OC)C2)CC1 (stereo not given)	nt	116
CC(C)NC(=O)CSc1nc2ccccc2n1CC(=O)N1CCOCC1	0	92
Cc1nn(-c2ccccc2)c2nc(-c3ccccc3)cc(C(=O)N3CCOCC3)c12	17	103
Cc1ccc(CNC(=O)c2cccc(Cn3cc(Cl)cn3)c2)cc1	5	90
COc1ccccc1NCc1ccccc1Oc1ccc(S(=O)(=O)N2CCCC2)cn1	14	77
O=C(CCS(=O)(=O)c1ccc(Br)cc1)N1CCCCCC1	-17	109
CC(C)NC(=O)n1cc(F)c(=O)[nH]c1=O	-4	-0.6*
COC1=CC(=O)c2ccccc2C1=O	29	1.0*
Cc1c(C(=O)Oc2cccc3cccnc23)oc2ccccc12	3	97
CO[C@H](C(=O)[C@@H](O)[C@@H](C)O)[C@@H]1Cc2cc3cc(O[C@H]4C[C@@H](O[C@H]5C[C@@H](O)[C@H](O)[C@@H](C)O5)[C@@H](O)[C@@H](C)O4)c(C)c(O)c3c(O)c2C(=O)[C@H]1O[C@H]1C[C@@H](O[C@H]2C[C@@H](O[C@H]3C[C@](C)(O)[C@H](O)[C@@H](C)O3)[C@H](O)[C@@H](C)O2)[C@H](O)[C@@H](C)O1	nt	-0.2*
O=C(Nc1ccc(Cl)c(Cl)c1)OCc1ccco1	6	44
CCn1c2c(c(=O)n3ncc(C(=O)N4CCN(c5ccc(C(C)=O)cc5)CC4)c13)CN(Cc1ccc(OC)cc1)CC2	nt	100
COc1ccc(OC)c(NC(=O)c2nc(S(=O)(=O)Cc3ccc(F)cc3)ncc2Cl)c1	nt	-1.1*
COc1ccc(Cn2c(C(=O)O)c(CNCc3ccc(C)o3)c3ccc(C)cc32)cc1	nt	102
Cc1ccc(/C=C2\CCCC3=C2Nc2nnnn2C3c2ccc(C)cc2)cc1 (stereo not given)	9	0.7*
CCOC(=O)C(C#N)c1ccccn1 (stereo not given)	nt	107
O=C(Nc1ccncc1)c1ccc(Oc2cc(Cl)cc(Cl)c2)o1	nt	4.9*
COc1ccc(NC(=O)Cc2ccc(NC(=O)N3CCCCc4ccccc43)cc2)c(OC)c1	nt	99
Cc1cccc(-c2noc(-c3ccccc3)n2)c1	-26	106
Cc1ccc2c(=O)cc(C(=O)Nc3sc4c(c3C(=O)NCC3CCCO3)CCCC4)oc2c1 (stereo not given)	nt	111
CC(=O)N1CCN(c2ccc(OC[C@H]3CO[C@](Cn4ccnc4)(c4ccc(Cl)cc4Cl)O3)cc2)CC1	nt	1.2*!
NC(=NCCCCCCN=C(N)/N=C(\N)Nc1ccc(Cl)cc1)/N=C(\N)Nc1ccc(Cl)cc1	nt	-0.8*
CCOC(=O)c1oc2ccccc2c1CO	10	-0.7*
